From the supplement of paper PMC10849652
About 7,900 targets were measured; listed, in parts, are those with a hit and a random draw of the rest. About 0.6% of all pairs of compound and target were hits.

Tests used:
Experiment in all cases: log2 fold change, soluble protein after heating vs DMSO (PISA); higher = thermal stabilisation; K562 cells, 10 uM, 30 min; active = over 0.2 and 3.5 SD of the protein, either way, in both replicates (recomputed)
bafetinib = compound: Cc1ccc(NC(=O)c2ccc(CN3CC[C@H](N(C)C)C3)c(C(F)(F)F)c2)cc1Nc1nccc(-c2cncnc2)n1 [bafetinib]
Outline: (§1)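 K562 cells at 2×10^6 cells/mL were treated with 10 μM compound for 30 min. Aliquots were heated for 3 min across 48°C-58°C, pooled, and extracted in PBS with 0.5% NP-40 at 4°C; soluble protein was the supernatant after 21,000xg for 90 min. Soluble protein was quantified by TMTpro 16plex LC-MS/MS with channel sums equalised, and reported as log2 fold change in thermal stability against DMSO controls, with values from duplicates.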

[1] = compound: Cc1cccc(CC(=O)N2CCc3c2ccc(-c2cn(C)c4ncnc(N)c24)c3F)n1
Outline: as §1

nilotinib = compound: Cc1cn(-c2cc(NC(=O)c3ccc(C)c(Nc4nccc(-c5cccnc5)n4)c3)cc(C(F)(F)F)c2)cn1 [nilotinib]
Outline: as §1

[2] = compound: Cc1nc(Nc2n[nH]c3c2CN(C(=O)N[C@H](CN(C)C)c2ccccc2)C3(C)C)c2sccc2n1
Outline: as §1

dasatinib = compound: Cc1nc(Nc2ncc(C(=O)Nc3c(C)cccc3Cl)s2)cc(N2CCN(CCO)CC2)n1 [dasatinib]
Outline: as §1

[3] = compound: Cc1ncc(-c2ccnc(Nc3ccc(S(C)(=O)=O)cc3)n2)n1C(C)C
Outline: as §1

[4] = compound: Cn1cc(-c2ccc3c(c2)CCN3C(=O)Cc2cccc(C(F)(F)F)c2)c2c(N)ncnc21
Outline: as §1

[5] = compound: Cn1cc(-c2ccc3nnc(C(F)(F)c4ccc5ncccc5c4)n3n2)cn1
Outline: as §1

tipifarnib = compound: Cn1cncc1[C@@](N)(c1ccc(Cl)cc1)c1ccc2c(c1)c(-c1cccc(Cl)c1)cc(=O)n2C [tipifarnib]
Outline: as §1

mubritinib = compound: FC(F)(F)c1ccc(/C=C/c2nc(COc3ccc(CCCCn4ccnn4)cc3)co2)cc1 [mubritinib]
Outline: as §1

[6] = compound: NC(=O)Nc1cc(-c2cccc(F)c2)sc1C(=O)N[C@H]1CCCNC1
Outline: as §1

[7] = compound: NC(=O)c1cnc(N[C@@H]2CCCC[C@@H]2N)nc1Nc1cccc(-n2nccn2)c1
Outline: as §1

[8] = compound: NC1(c2ccc(-c3nc4ccn5c(=O)[nH]nc5c4cc3-c3ccccc3)cc2)CCC1
Outline: as §1

[9] = compound: NCC(=O)Nc1ccc(-n2nc(C(F)(F)F)cc2-c2ccc3c(ccc4ccccc43)c2)cc1
Outline: as §1

entinostat = compound: Nc1ccccc1NC(=O)c1ccc(CNC(=O)OCc2cccnc2)cc1 [entinostat]
Outline: as §1

vorinostat = compound: O=C(CCCCCCC(=O)Nc1ccccc1)NO [vorinostat]
Outline: as §1

citarinostat = compound: O=C(CCCCCCNC(=O)c1cnc(N(c2ccccc2)c2ccccc2Cl)nc1)NO [citarinostat]
Outline: as §1

silmitasertib = compound: O=C(O)c1ccc2c(c1)nc(Nc1cccc(Cl)c1)c1ccncc12 [silmitasertib]
Outline: as §1

[10] = compound: O=C1NC(=O)C(c2cnc3ccccn23)=C1c1cn2c3c(cc(F)cc13)CN(C(=O)N1CCCCC1)CC2
Outline: as §1

[11] = compound: c1cc(OCCN2CCCCC2)cc(-c2n[nH]c3ccc(-c4nnc[nH]4)cc23)c1
Outline: as §1

Measured: log2 fold change

NUP210 (UniProt Q8TEM1)
inactive: bafetinib -0.178 | [1] 0.053 | nilotinib -0.125 | [2] -0.009 | dasatinib -0.118 | [3] -0.038 | [4] 0.055 | [5] 0 | tipifarnib -0.039 | mubritinib 0.034 | [6] 0.022 | [7] -0.173 | [8] -0.19 | [9] -0.126 | entinostat 0.047 | vorinostat 0.054 | citarinostat 0.022 | silmitasertib -0.033 | [10] -0.004 | [11] -0.023

NR2C2 isoform 2 (UniProt P49116)
UniProt P49116, sequence (P49116 whole entry, looked up): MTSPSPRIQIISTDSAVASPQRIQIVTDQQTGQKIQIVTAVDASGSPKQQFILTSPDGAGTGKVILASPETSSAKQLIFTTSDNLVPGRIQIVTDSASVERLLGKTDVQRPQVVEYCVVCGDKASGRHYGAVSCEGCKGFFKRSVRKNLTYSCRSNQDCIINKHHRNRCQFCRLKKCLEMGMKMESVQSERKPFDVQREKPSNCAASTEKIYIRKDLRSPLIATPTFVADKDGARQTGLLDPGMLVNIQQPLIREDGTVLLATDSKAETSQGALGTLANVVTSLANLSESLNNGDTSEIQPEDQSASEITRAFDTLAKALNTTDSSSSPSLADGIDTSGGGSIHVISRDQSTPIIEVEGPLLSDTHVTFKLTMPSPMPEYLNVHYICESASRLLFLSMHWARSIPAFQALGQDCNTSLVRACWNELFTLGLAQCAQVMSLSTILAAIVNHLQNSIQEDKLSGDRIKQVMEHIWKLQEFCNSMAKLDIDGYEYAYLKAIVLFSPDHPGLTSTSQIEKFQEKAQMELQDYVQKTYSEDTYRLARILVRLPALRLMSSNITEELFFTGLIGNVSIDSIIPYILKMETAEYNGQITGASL
inactive: bafetinib -0.093 | [1] 0.027 | nilotinib -0.033 | [2] -0.091 | dasatinib -0.026 | [3] 0.021 | [4] -0.003 | [5] -0.038 | tipifarnib -0.184 | mubritinib 0.026 | [6] -0.056 | [7] -0.036 | [8] -0.211 | [9] -0.104 | entinostat -0.02 | vorinostat -0.116 | citarinostat -0.022 | silmitasertib 0.074 | [10] 0.03 | [11] -0.04

NDUFS8 (UniProt O00217)
UniProt O00217, sequence (O00217 whole entry, looked up): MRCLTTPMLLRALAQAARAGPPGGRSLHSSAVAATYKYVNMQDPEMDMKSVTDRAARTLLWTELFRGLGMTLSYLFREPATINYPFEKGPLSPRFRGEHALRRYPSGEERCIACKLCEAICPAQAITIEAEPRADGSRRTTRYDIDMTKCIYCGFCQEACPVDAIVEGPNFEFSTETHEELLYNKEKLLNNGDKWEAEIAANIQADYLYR
inactive: bafetinib -0.055 | [1] 0.047 | nilotinib -0.036 | [2] -0.002 | dasatinib -0.1 | [3] -0.047 | [4] 0.1 | [5] 0.055 | tipifarnib -0.053 | mubritinib 0.111 | [6] -0.049 | [7] -0.042 | [8] -0.163 | [9] -0.018 | entinostat 0.065 | vorinostat 0.019 | citarinostat 0.024 | silmitasertib -0.019 | [10] -0.052 | [11] -0.041

NUP205 (UniProt Q92621)
inactive: bafetinib -0.052 | [1] 0 | nilotinib -0.042 | [2] -0.025 | dasatinib -0.133 | [3] -0.004 | [4] -0.005 | [5] -0.052 | tipifarnib -0.072 | mubritinib 0.017 | [6] -0.042 | [7] -0.023 | [8] -0.075 | [9] -0.1 | entinostat 0.017 | vorinostat 0.041 | citarinostat 0.101 | silmitasertib 0.058 | [10] -0.073 | [11] -0.069

OSTM1 (UniProt Q86WC4)
UniProt Q86WC4, sequence (Q86WC4 whole entry, looked up): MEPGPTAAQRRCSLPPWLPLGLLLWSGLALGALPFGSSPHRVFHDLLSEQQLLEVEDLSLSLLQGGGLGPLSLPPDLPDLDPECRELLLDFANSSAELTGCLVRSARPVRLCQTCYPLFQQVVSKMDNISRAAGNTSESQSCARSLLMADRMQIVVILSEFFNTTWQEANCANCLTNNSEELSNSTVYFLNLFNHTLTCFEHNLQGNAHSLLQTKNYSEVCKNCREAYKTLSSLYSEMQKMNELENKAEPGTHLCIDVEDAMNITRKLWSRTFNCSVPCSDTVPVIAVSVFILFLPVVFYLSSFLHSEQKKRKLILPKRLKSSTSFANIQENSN
inactive: bafetinib -0.208 | [1] 0.091 | nilotinib 0.044 | [2] 0.017 | dasatinib -0.086 | [3] -0.068 | [4] 0.076 | [5] 0.029 | tipifarnib 0.008 | mubritinib -0.048 | [6] -0.035 | [7] -0.029 | [9] 0.003 | entinostat 0.006 | vorinostat 0.072 | citarinostat 0.064 | silmitasertib 0.034 | [10] -0.037 | [11] -0.037
active: [8] -0.319

NDUFB7 (UniProt P17568)
UniProt P17568, sequence (P17568 whole entry, looked up): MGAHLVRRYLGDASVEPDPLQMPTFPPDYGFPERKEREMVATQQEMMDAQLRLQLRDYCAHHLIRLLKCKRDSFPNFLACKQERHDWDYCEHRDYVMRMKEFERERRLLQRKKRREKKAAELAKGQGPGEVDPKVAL
inactive: bafetinib 0 | [1] 0.164 | nilotinib -0.029 | [2] 0.057 | dasatinib 0.022 | [3] -0.053 | [4] 0.043 | [5] 0.01 | tipifarnib -0.029 | mubritinib -0.007 | [6] 0.039 | [7] -0.015 | [8] -0.02 | [9] 0.055 | entinostat -0.013 | vorinostat -0.037 | citarinostat 0.029 | silmitasertib 0 | [10] -0.094 | [11] 0.009

OXR1 (UniProt Q8N573)
UniProt Q8N573, sequence (Q8N573 whole entry, looked up): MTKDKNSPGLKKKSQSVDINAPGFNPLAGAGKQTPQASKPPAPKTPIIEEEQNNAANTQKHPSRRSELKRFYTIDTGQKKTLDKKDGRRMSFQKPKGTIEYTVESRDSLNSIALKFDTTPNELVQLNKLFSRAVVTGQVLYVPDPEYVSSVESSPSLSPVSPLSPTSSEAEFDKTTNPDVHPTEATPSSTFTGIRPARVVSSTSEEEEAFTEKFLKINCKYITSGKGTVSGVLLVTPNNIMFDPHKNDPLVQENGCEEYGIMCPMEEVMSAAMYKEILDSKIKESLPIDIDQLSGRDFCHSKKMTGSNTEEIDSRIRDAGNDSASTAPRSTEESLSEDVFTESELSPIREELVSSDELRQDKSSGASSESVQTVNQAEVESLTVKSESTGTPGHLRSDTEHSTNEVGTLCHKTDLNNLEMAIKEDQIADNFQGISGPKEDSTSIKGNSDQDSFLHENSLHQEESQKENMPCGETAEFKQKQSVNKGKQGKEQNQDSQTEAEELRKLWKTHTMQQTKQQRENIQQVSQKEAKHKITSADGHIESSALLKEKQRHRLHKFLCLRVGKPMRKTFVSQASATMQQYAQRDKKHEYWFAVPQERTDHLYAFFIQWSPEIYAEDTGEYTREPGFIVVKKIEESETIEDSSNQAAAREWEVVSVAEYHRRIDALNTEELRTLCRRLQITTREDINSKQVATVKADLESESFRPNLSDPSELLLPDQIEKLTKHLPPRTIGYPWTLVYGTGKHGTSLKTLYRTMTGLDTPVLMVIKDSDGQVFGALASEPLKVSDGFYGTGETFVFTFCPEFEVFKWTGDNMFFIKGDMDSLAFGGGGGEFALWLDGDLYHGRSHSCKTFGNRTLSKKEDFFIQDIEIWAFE
inactive: bafetinib -0.098 | [1] -0.063 | nilotinib 0.079 | [2] -0.004 | dasatinib -0.034 | [3] -0.023 | [4] 0.081 | [5] 0.013 | tipifarnib -0.038 | mubritinib 0.05 | [6] 0.03 | [7] 0 | [8] -0.157 | [9] -0.008 | entinostat 0.023 | vorinostat -0.029 | citarinostat 0.062 | silmitasertib -0.009 | [10] -0.044 | [11] -0.001

MMS19 isoform 8 (UniProt Q96T76)
UniProt Q96T76, sequence (Q96T76 whole entry, looked up): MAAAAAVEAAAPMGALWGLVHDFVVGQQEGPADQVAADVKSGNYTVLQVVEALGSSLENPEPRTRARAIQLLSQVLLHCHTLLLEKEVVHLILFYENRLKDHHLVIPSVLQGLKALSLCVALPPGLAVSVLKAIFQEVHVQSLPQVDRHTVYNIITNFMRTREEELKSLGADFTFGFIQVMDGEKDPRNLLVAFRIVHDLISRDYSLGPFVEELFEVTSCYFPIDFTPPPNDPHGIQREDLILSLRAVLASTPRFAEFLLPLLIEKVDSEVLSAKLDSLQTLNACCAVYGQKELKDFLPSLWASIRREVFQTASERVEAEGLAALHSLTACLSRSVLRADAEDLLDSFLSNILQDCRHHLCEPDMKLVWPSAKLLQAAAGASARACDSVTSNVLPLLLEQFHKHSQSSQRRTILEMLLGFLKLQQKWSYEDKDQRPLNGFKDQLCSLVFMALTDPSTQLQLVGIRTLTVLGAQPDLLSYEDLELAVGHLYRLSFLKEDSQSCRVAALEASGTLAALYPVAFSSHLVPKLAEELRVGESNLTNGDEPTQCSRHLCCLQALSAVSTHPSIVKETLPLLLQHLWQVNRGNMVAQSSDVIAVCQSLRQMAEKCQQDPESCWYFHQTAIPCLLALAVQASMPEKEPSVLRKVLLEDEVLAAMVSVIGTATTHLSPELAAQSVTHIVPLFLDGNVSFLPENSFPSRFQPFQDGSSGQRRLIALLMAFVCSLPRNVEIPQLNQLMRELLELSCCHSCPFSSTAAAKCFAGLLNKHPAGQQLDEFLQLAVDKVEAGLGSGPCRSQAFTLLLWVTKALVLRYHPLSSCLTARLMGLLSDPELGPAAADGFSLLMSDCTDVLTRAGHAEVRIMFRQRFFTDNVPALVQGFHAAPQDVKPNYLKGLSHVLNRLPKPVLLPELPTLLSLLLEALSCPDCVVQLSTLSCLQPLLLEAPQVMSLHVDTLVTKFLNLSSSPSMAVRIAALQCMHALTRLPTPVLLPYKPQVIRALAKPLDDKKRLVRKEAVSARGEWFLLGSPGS
inactive: bafetinib -0.014 | [1] 0.092 | nilotinib -0.038 | [2] -0.027 | dasatinib -0.205 | [3] -0.002 | [4] -0.021 | [5] 0.02 | tipifarnib -0.055 | mubritinib -0.019 | [6] 0.01 | [7] -0.026 | [8] -0.157 | [9] -0.072 | entinostat 0.066 | vorinostat 0.017 | citarinostat 0.097 | silmitasertib 0.085 | [10] -0.003 | [11] -0.007

PAAF1 (UniProt Q9BRP4)
inactive: bafetinib -0.011 | [1] -0.01 | nilotinib -0.084 | [2] 0.058 | dasatinib -0.051 | [3] -0.026 | [4] 0.018 | [5] 0.016 | tipifarnib -0.03 | mubritinib 0.017 | [6] 0.028 | [7] -0.011 | [8] -0.078 | [9] 0.019 | entinostat 0.006 | vorinostat -0.013 | citarinostat -0.003 | silmitasertib -0.001 | [10] 0.014 | [11] -0.025

MON1B (UniProt Q7L1V2)
inactive: bafetinib -0.071 | [1] 0.004 | nilotinib 0.025 | [2] 0.015 | dasatinib -0.099 | [3] -0.048 | [4] 0.038 | [5] 0.012 | tipifarnib -0.011 | mubritinib 0.065 | [6] 0.015 | [7] -0.045 | [9] -0.053 | entinostat -0.018 | vorinostat -0.001 | citarinostat 0.056 | silmitasertib 0.032 | [10] 0.052 | [11] -0.081
active: [8] -0.312

NQO1 (UniProt P15559)
UniProt P15559, sequence (P15559 whole entry, looked up): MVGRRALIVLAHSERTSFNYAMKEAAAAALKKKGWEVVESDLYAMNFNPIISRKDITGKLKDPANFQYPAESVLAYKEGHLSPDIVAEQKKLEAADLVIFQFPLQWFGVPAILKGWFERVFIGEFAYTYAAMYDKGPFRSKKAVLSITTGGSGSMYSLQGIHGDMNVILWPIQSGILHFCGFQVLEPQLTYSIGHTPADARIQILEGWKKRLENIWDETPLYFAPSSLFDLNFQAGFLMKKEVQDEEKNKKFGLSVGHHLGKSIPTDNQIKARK
inactive: bafetinib 0.025 | nilotinib -0.001 | [2] 0.003 | dasatinib -0.033 | [3] -0.022 | [4] 0.049 | tipifarnib -0.089 | mubritinib 0.025 | [6] -0.032 | [7] 0.039 | [8] -0.018 | [9] -0.034 | entinostat -0.013 | vorinostat -0.024 | citarinostat 0.009 | silmitasertib -0.058 | [10] -0.149 | [11] 0.068
active: [1] 0.365 | [5] 0.291

PACS1 (UniProt Q6VY07)
UniProt Q6VY07, sequence (Q6VY07 whole entry, looked up): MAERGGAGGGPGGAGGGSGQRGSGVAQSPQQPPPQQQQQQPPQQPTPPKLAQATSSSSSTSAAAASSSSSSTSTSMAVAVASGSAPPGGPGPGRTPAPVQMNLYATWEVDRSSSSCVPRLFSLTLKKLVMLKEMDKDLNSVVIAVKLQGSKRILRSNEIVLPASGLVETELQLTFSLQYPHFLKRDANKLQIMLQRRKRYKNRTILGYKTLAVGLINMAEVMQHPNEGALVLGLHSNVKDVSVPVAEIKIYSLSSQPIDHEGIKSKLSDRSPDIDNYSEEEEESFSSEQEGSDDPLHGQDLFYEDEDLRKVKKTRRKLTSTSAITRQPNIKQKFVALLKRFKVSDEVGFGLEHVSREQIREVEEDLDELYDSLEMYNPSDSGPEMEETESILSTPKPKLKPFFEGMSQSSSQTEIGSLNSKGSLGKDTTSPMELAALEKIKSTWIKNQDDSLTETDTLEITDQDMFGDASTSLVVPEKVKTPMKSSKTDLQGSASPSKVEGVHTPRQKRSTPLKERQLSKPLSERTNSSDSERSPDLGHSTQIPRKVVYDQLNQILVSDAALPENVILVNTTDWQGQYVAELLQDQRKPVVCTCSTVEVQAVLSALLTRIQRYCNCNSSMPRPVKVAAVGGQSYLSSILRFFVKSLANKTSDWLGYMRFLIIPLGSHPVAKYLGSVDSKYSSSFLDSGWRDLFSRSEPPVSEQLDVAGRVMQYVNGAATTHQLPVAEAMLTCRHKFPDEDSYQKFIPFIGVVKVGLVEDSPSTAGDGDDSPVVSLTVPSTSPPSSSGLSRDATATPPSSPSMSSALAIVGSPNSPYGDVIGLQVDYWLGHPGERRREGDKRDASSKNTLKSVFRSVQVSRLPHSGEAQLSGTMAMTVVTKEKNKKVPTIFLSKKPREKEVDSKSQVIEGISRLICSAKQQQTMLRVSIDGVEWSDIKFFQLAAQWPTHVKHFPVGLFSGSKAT
inactive: bafetinib 0.008 | [1] 0.02 | nilotinib 0.051 | [2] 0.038 | dasatinib 0.018 | [3] -0.018 | [4] -0.006 | [5] -0.098 | tipifarnib -0.002 | mubritinib -0.021 | [6] 0 | [7] 0.041 | [8] -0.081 | [9] -0.01 | entinostat 0.004 | vorinostat 0.022 | citarinostat -0.012 | silmitasertib -0.074 | [10] 0.062 | [11] -0.113

MORF4L2 (UniProt Q15014)
UniProt Q15014, sequence (Q15014 whole entry, looked up): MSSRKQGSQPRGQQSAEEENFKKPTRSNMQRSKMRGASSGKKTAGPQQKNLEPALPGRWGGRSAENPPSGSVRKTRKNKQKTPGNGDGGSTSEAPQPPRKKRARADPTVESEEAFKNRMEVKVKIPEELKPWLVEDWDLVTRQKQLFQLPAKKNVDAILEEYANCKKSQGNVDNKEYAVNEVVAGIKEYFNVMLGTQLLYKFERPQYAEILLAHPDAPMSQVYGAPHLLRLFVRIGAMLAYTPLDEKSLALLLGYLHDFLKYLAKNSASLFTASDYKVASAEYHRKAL
inactive: bafetinib 0.026 | [1] -0.055 | nilotinib 0.009 | [2] 0.01 | dasatinib 0.045 | [3] -0.005 | [4] -0.087 | [5] -0.131 | tipifarnib 0.059 | mubritinib -0.076 | [6] 0.021 | [7] 0.047 | [8] 0.123 | [9] 0.027 | entinostat -0.066 | vorinostat 0.04 | citarinostat -0.044 | silmitasertib 0.087 | [10] 0.04 | [11] -0.121

MRPL34 (UniProt Q9BQ48)
inactive: bafetinib 0.176 | [1] 0.035 | nilotinib -0.083 | [2] 0.248 | dasatinib 0.065 | [3] -0.064 | [4] -0.142 | [5] -0.048 | tipifarnib 0.058 | mubritinib 0.032 | [6] 0.02 | [7] 0.018 | [8] 0.045 | [9] 0.095 | entinostat -0.041 | vorinostat 0.035 | citarinostat 0.004 | silmitasertib 0.053 | [10] 0.09 | [11] -0.175

MYH10 isoform 3 (UniProt P35580)
inactive: bafetinib -0.046 | [1] 0.033 | nilotinib -0.049 | [2] -0.001 | dasatinib -0.057 | [3] 0.004 | [4] 0.056 | [5] 0.011 | tipifarnib -0.083 | mubritinib 0.059 | [6] 0.014 | [7] -0.026 | [8] -0.102 | [9] -0.035 | entinostat 0.019 | vorinostat 0.004 | citarinostat 0.041 | silmitasertib -0.008 | [10] -0.036 | [11] 0.013
